Over roughly 68,000 sequences, “fluorescence intensity (a.u.)” has its median near 9,100; the highest 2% begin near 16,000. The sample as a whole holds a higher share of the highest values than the screen did.
target: OsWRKY34 (Oryza sativa, UniProt Q0JBA9 1-250); experiment: protein-binding microarray (RPBM); PBS, 2% BSA, 51.3 ng/ul salmon testes DNA, 50 uM zinc acetate, 200 nM TF, 25 C, 1 h; high values mean tight binding; details: protein: recombinant; tags: N-terminal polyhistidine and DsRed monomer fusion (pET32a); label: CyDye5-dUTP incorporated in the synthesized complementary strand; 3' TTTTT single-stranded linker to array surface; dsDNA, one strand shown
Sequence (Q0JBA9 entry or part of it): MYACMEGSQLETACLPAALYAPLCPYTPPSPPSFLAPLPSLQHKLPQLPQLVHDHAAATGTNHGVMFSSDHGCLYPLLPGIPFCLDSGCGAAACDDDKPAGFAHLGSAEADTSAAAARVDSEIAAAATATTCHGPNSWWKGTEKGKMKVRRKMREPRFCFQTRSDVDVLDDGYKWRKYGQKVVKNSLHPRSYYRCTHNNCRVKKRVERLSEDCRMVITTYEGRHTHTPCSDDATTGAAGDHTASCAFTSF
Outline: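 In PBS with 2% BSA, salmon testes DNA and 50 µM zinc acetate, 200 nM protein was incubated on a custom Agilent array at 25 °C for 1 h and then washed off. The array had been made double-stranded by primer extension with Cy5-dUTP and blocked with 2% BSA. The proteins were transcription factors fused N-terminally to polyhistidine and DsRed, expressed in E. coli BL21-CodonPlus and purified on Ni–NTA. The binding signal is per-feature fluorescence intensity (arbitrary units) from an Axon 4000B scanner.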

Row | Sequence | binding signal
1 | ATAATAGGGTTATTCATAATATGGCAGGGTTTTTGGTTAGCGGAGTCACCTAGTGCAG | 10300 fluorescence intensity (a.u.)
2 | GGTGGAGGCGGGCGCGGTGGAGGCGGGGAGGAAGGGGAGCCGGAGTCACCTAGTGCAG | 15100 fluorescence intensity (a.u.)
3 | CTACACACAAACTTCCAACTTTTCTGTCACATCGTTCCAACGGAGTCACCTAGTGCAG | 11900 fluorescence intensity (a.u.)
4 | ATCTCCCATGTGTGCATGCATCTTTTTTTGTTGTTTGCTGCGGAGTCACCTAGTGCAG | 11200 fluorescence intensity (a.u.)
5 | CCGTCGTCGTCTTCGTCTTCCTCAGTTTATCTCCATTTCTCGGAGTCACCTAGTGCAG | 13800 fluorescence intensity (a.u.)
6 | ATCGACCTCCATTTTAACGTACGACTCCCTAAGAGACCCGCGGAGTCACCTAGTGCAG | 9660 fluorescence intensity (a.u.)
7 | CTACACTCCTAATCTCTCTCTCTTTCTCGAGTGGAATCCACGGAGTCACCTAGTGCAG | 8970 fluorescence intensity (a.u.)
8 | GTCAAACATCAACTTTTCCGTCACATCAAATGTTTGGACACGGAGTCACCTAGTGCAG | 8670 fluorescence intensity (a.u.)
9 | CATATTATAAGTCGTTTTGACTTTTTTTTCTTAGTCAATCCGGAGTCACCTAGTGCAG | 12100 fluorescence intensity (a.u.)
10 | AATGTTGTCCTGTCGGCTGCTTCTGCTCCAACGTCAAGTTCGGAGTCACCTAGTGCAG | 8140 fluorescence intensity (a.u.)
11 | CCTTTGTTCTTGCCGTCTCTTTTTTTTTTTTACAGAAGAACGGAGTCACCTAGTGCAG | 14600 fluorescence intensity (a.u.)
12 | AAGCCAACCCAACCCGCACCTTCTCGCTGCTTCTACTACTCGGAGTCACCTAGTGCAG | 13100 fluorescence intensity (a.u.)
13 | ACACACTACTACTACTCTTCTCCCTCTCCATCTCTTCCCTCGGAGTCACCTAGTGCAG | 8320 fluorescence intensity (a.u.)
14 | CGTTGACTTTTTTAAATATATTTAGCAGTTCGTCTTATTACGGAGTCACCTAGTGCAG | 16500 fluorescence intensity (a.u.)
15 | TAGTTGTTGTTGTTGTTATTTGTTAATTGGGCCTTGTTCACGGAGTCACCTAGTGCAG | 12300 fluorescence intensity (a.u.)
16 | TTCCTAGTACTATCTGCGTTGCGTTGACTGACATGTGGGCCGGAGTCACCTAGTGCAG | 17000 fluorescence intensity (a.u.)
17 | CTCACTTGACCGTGAACAGCACTCACTTGATTTGTACTTTCGGAGTCACCTAGTGCAG | 10000 fluorescence intensity (a.u.)
18 | CTGCCATCGCGTCGGCGTCGCGCCGCTGCCGTTGACCGTGCGGAGTCACCTAGTGCAG | 16700 fluorescence intensity (a.u.)
19 | TCAGTGTCGGCCGCGATGTCTTTGCAGCTTTGCTGGTTTTCGGAGTCACCTAGTGCAG | 8090 fluorescence intensity (a.u.)
20 | TTCACGTAACTTACTTGCTCTAATCGTCGGTGGCTGGATCCGGAGTCACCTAGTGCAG | 9270 fluorescence intensity (a.u.)
21 | TTATTTCCGCAAATCGTTCGCTATCCGGTATATTTTTGCACGGAGTCACCTAGTGCAG | 17300 fluorescence intensity (a.u.)
22 | TGATGTCTTATCTCGGGTCTCATCTTTTCGCTTATGCTTACGGAGTCACCTAGTGCAG | 8990 fluorescence intensity (a.u.)
23 | TTGGTTGGTTGGTTATACAAAGACGCTACGAGTCCGGGAACGGAGTCACCTAGTGCAG | 12400 fluorescence intensity (a.u.)
